Records with an inconclusive call do not appear. Calls of active or inactive are those of the source. Rule for the calls, unless noted: active = hit-call score of the fitted dose curve at least 0.9, where 1 is the maximum; inactive = score below 0.9.

The values below come from PubChem BioAssay (EPA / NIEHS).

A short description of test [1]: CCTE_Mundy_HCI_iCellGluta_NOG_NeuronCount: CCTE's Neurite Outgrowth Assay in iCellGluta cells for Neuron Count, Mundy Lab (AID 2284340; active = hit-call score of the fitted dose curve at least 0.9, where 1 is the maximum;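 note: cells fixed about 48 h after compound addition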). The method, boiled down: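 Neuron count read by automated high-content imaging of Hoechst 33342 and betaIII-tubulin/Alexa Fluor-488 labelling in human iPSC glutamatergic neurons. Activity fitted relative to DMSO.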
The nature of test [2]: CCTE_Mundy_HCI_iCellGluta_NOG_NeuriteCount: CCTE's Neurite Outgrowth Assay in iCellGluta cells for Neurite Count, Mundy Lab (AID 2284342; active = hit-call score of the fitted dose curve at least 0.9, where 1 is the maximum;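 note: chemical exposure about 48 hours starting 2 hours after plating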).
Test [3] is described as follows: Tanguay_ZF_120hpf_MO24: Oregon State University Tanguay Lab 24 Hour Post-fertilization zebrafish Assay for Mortality (AID 2284389). The method, boiled down:
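Embryo death at 24 hpf was recorded as present or absent in Tropical 5D zebrafish, dechorionated at 4 hpf and dosed statically from 6 hpf (28C, 0.64% DMSO); 5 uM trimethyltin chloride served as positive control.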

A short description of test [4]: Tanguay_ZF_120hpf_DP24: Oregon State University Tanguay Lab 24 Hour Post-fertilization zebrafish Assay for Delayed Development (AID 2284390). The method, boiled down:
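Scored at 24 hpf as a binary present/absent call of delayed development by brightfield, with dead embryos not assessed. Embryos (5D wild type, chorion removed with pronase at 4 hpf) dosed statically from 6 hpf at 28 C in 0.64% DMSO.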

The nature of test [5]: Tanguay_ZF_120hpf_CRAN: Oregon State University Tanguay Lab 120 Hour Post-fertilization zebrafish Assay for Craniofacial Malformation (AID 2284397). The method, boiled down: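 Scoring of craniofacial malformation as a binary endpoint was done at 120 hpf by brightfield microscopy and was not done in dead embryos. Exposure was static, starting at 6 hpf, in dechorionated wild-type embryos held singly at 28C with 0.64% DMSO final.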

A short description of test [6]: Tanguay_ZF_120hpf_MORT: Oregon State University Tanguay Lab 120 Hour Post-fertilization zebrafish Assay for Mortality (AID 2284399). The method, boiled down:
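Mortality, recorded present/absent via brightfield imaging at 24 and 120 hpf, in 5D zebrafish embryos exposed statically from 6 hpf after pronase chorion removal. Exposure at 28C, 0.64% DMSO vehicle, DMSO baseline.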

The nature of test [7]: Tanguay_ZF_120hpf_EDEM: Oregon State University Tanguay Lab 120 Hour Post-fertilization zebrafish Assay for Edema Malformation (AID 2284400). The method, boiled down:
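Edema recorded as a binary endpoint under brightfield at 120 hpf, excluding embryos that died. Exposure was static, sealed, 28C, from 6 hpf in dechorionated wild-type larvae, final DMSO 0.64%, DMSO as baseline.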

The nature of test [8]: Tanguay_ZF_120hpf_BRN: Oregon State University Tanguay Lab 120 Hour Post-fertilization zebrafish Assay for Brain Region Malformation (AID 2284402). The method, boiled down: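 Binary brightfield scoring of brain malformation at 120 hpf in 5D wild-type larvae, chorion removed with pronase at 4 hpf. Static exposure began at 6 hpf, 28C, sealed plates, DMSO 0.64% (vol/vol) as vehicle baseline.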

Test [9] is described as follows: Tanguay_ZF_120hpf_TCHR: Oregon State University Tanguay Lab 120 Hour Post-fertilization zebrafish Assay for Touch Responsive (AID 2284403). The method, boiled down:
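Binary touch-response calls are made at 120 hpf in 5D wild-type zebrafish larvae. These larvae were dechorionated with pronase and exposed singly from 6 hpf in sealed, dark plates at 28 °C with 0.64% DMSO final; dead embryos are excluded.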

The nature of test [10]: CCTE_Padilla_ZF_Score.Craniofacial: CCTE's 144 Hour Post-fertilization zebrafish Assay Score for Craniofacial Malformation, Padilla Lab (AID 2284405). The method, boiled down: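 Craniofacial defects were scored at 6 dpf by two blinded observers using stereomicroscopy. Exposure of wild-type embryos began at 6–8 hpf in sealed wells of 10% Hanks' solution at 26C, with chemical removed by rinsing at 5 dpf.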

A short description of test [11]: CCTE_Padilla_ZF_Score.Spine: CCTE's 144 Hour Post-fertilization zebrafish Assay Score for Spine Malformation, Padilla Lab (AID 2284407). The method, boiled down: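 Spine malformation scored at 6 dpf by two independent blinded observers under stereomicroscope, after static sealed exposure from 6–8 hpf at 26C in Hanks' solution with rinse on 5 dpf. Positive-direction fit against DMSO control.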

Test [12] is described as follows: CCTE_Padilla_ZF_Score.Swim_bladder: CCTE's 144 Hour Post-fertilization zebrafish Assay Score for Swim Bladder Malformation, Padilla Lab (AID 2284408). The method, boiled down: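 Swim bladder inflation scored at 6 dpf by two blinded observers under a stereo microscope. Exposure ran from 6–8 hpf in sealed wells of 10% Hanks' at 26C, with rinsing at 5 dpf; DMSO served as baseline.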

Test [13] can be described thus: CCTE_Padilla_ZF_Score.Position: CCTE's 144 Hour Post-fertilization zebrafish Assay Score for Position, Padilla Lab (AID 2284409). The method, boiled down: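 Wild-type zebrafish embryos (with chorions) exposed singly from 6–8 hpf in sealed wells of Hanks' solution at 26C, rinsed at 5 dpf. At 6 dpf, blinded assessors scored abnormal water-column position by brightfield stereomicroscopy, relative to DMSO.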

Test [14] can be described thus: CCTE_Padilla_ZF_Score.Living: CCTE's 144 Hour Post-fertilization zebrafish Assay Score for Viability, Padilla Lab (AID 2284410).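 Note: larval death at 6 dpf judged by absent heartbeat or coagulation.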 The method, boiled down:
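Mortality at 6 dpf, judged as absent heartbeat or coagulation by two blinded observers, after sealed static exposure beginning at 6–8 hpf at 26C. Larvae were rinsed free of chemical at 5 dpf, and activity was fitted relative to DMSO.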

A short description of test [15]: CCTE_Padilla_ZF_Score.General: CCTE's 144 Hour Post-fertilization zebrafish Assay Score for General Malformation, Padilla Lab (AID 2284411). The method, boiled down:
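Malformation, death and hatching were scored at 6 dpf by two blinded observers under a stereo microscope. Embryos were dosed singly from 6-8 hpf in sealed plates of 10% Hanks' at 26C and rinsed on 5 dpf; DMSO baseline.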

A short description of test [16]: Tanguay_ZF_120hpf_AXIS: Oregon State University Tanguay Lab 120 Hour Post-fertilization zebrafish Assay for Axial Malformation (AID 2284398). The method, boiled down: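 Scoring was binary (present or absent) for body-axis defects, judged by brightfield imaging at 120 hpf in surviving larvae. Exposure was static at 28C from 6 hpf in chorion-free 5D wild-type embryos, with 0.64% DMSO vehicle.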

The nature of test [17]: IUF_NPC1_cytotoxicity_72hr: Cytotoxicity Assessment at 72 hours in the Leibniz Research Institute for Environmental Medicine (IUF) Neural Progenitor Cell Proliferation Assay (NPC1) (AID 2284332; active = hit-call score of the fitted dose curve at least 0.9, where 1 is the maximum;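 note: rising LDH signal means more cytotoxicity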). The method, boiled down:
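Cytotoxicity by LDH membrane-integrity assay on medium supernatants, fluorescence via resazurin reduction, after 3-day single exposure of primary hNPC spheres at 37C, pH 7.2-7.6 with growth factors. Fitted upward against baseline.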

Test [18] can be described thus: Tanguay_ZF_120hpf_ANY: Oregon State University Tanguay Lab 120 Hour Post-fertilization zebrafish Assay for Any Mortality and Malformation (AID 2284404). The method, boiled down:
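Dechorionated Tropical 5D wild-type embryos, one per well from 6 hpf, static exposure in sealed, dark plates at 28C until 120 hpf, 0.64% DMSO final. Brightfield scoring of mortality and malformations as binary presence/absence, pooling 13 morphology endpoints.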

In test [19] the test system is SERPINA7 (gene 6906). The test is described as follows: CCTE_GLTED_hTBG: CCTE's human Thyroxine-binding Globulin (TBG) Inhibition Assay, Great Lakes Toxicology and Ecology Division (GLTED) Lab (AID 2284343; active = hit-call score of the fitted dose curve at least 0.9, where 1 is the maximum;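 note: active chemicals lower fluorescence versus DMSO baseline by displacing probe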). The method, boiled down: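 Cell-free displacement of the fluorescent probe ANSA from human thyroxine-binding globulin after 2 h exposure. Read-out at ex 380/em 475 nm; DMSO baseline.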

Test [20] is described as follows: CCTE_Padilla_ZF_Score.Edema: CCTE's 144 Hour Post-fertilization zebrafish Assay Score for Edema Malformation, Padilla Lab (AID 2284406). The method, boiled down: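 Edema scored at 6 dpf by two blinded observers under a stereo microscope, in single outbred wild-type larvae exposed from 6-8 hpf in sealed wells (Hanks', 26C, 14:10 h light) and chemical-free after a 5 dpf rinse.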

Turning to `O=C(CC(=O)C(F)(F)C(F)(F)F)C(F)(F)F`, the molecule was classed as inactive in [1], in test [2], in test [3], in test [4], in test [5] and in test [6]. The molecule was called inactive in test [7], in test [8], in test [9], in [10], in test [11] and in [12]. The molecule was classed as inactive in test [13], in test [14] and in test [15].

Turning to `CCO[Si](CCC(F)(F)C(F)(F)C(F)(F)C(F)(F)C(F)(F)C(F)(F)F)(OCC)OCC`, the molecule was classed as inactive in test [3], in [4], in test [5], in test [16], in [6] and in test [7]. Moreover, the call in test [8], in test [9], in [10], in test [11], in test [12] and in [13] was inactive. Besides, the molecule was classed as inactive in [14].

Take `CC(CCl)OP(=O)(OC(C)CCl)OC(C)CCl` (stereo not drawn): the molecule was classed as inactive in test [17], in test [1] and in test [2].

Take `C=C(C)C(=O)OCCC(F)(F)C(F)(F)C(F)(F)C(F)(F)C(F)(C(F)(F)F)C(F)(F)F`: the molecule was called inactive in [3], in test [4], in test [5], in test [16], in test [6] and in test [7]. Also, the molecule was classed as inactive in test [8], in test [9], in test [18], in test [10], in [11] and in test [12]. Also, the molecule was called inactive in [13] and in test [14].

Consider `FC(F)(F)C(F)(F)C(F)(F)C(F)(F)CCI`, for which the result in test [1], in test [2], in test [3], in [4], in test [5] and in test [6] was inactive. The call in test [7], in test [8], in test [9], in test [10], in [20] and in [11] was inactive. For the same molecule, the molecule was called inactive in [12], in test [13] and in [14]. Also, the AC50 in [19] is 46.7 µM (active).

On to `O=C(O)C(F)(F)C(F)(F)C(F)(F)C(F)(F)C(F)(F)C(F)(F)C(F)(F)C(F)(F)Cl`, for which the outcome in [1], in test [2], in [3], in test [4], in [6] and in [11] was inactive. In addition, the AC50 in [19] was 62.6 µM (active); in [5] it was 37.2 µM (active); in [7], 37.2 µM (active); in [8] it was 47.7 µM (active); in [9], 37.2 µM (active); in test [10], 35.7 µM (active). For the same molecule, the half-maximal activity concentration (AC50) in [12] is 9.95 µM (active); in test [13], 70.4 µM (active); in [14], 35.5 µM (active); in [15] it was 16.7 µM (active).

In the case of `FC(F)(F)C(F)(F)C(F)(F)C(F)(F)C(F)(F)C(F)(F)C(F)(F)C(F)(F)F`, the molecule was called inactive in test [1], in test [2], in test [3], in test [4], in test [5] and in [6]. For the same molecule, the result in [7], in test [8], in [9], in test [10], in test [11] and in [12] was inactive. For the same molecule, the outcome in test [13] and in [14] was inactive.

In the case of `FC(F)(F)C(F)(F)C(F)(F)C(F)(F)C(F)(F)C(F)(F)CC1CO1` (stereo not drawn), the outcome in test [1], in test [2], in test [3], in test [4], in [5] and in test [6] was inactive. The outcome in test [7], in test [8], in [9], in [10], in [11] and in test [12] was inactive. The molecule was called inactive in test [13], in [14] and in test [15].

Take `O=P(O)(O)OCCC(F)(F)C(F)(F)C(F)(F)C(F)(F)C(F)(F)C(F)(F)F`: the outcome in test [1], in test [2], in test [3], in test [5], in test [7] and in [8] was inactive. For the same molecule, the result in test [9], in test [10], in test [20], in test [11], in [12] and in [13] was inactive. The call in test [14] was inactive. Moreover, the AC50 in [4] is 57.9 µM (active); in test [6] it was 18.7 µM (active).

`Cc1ccc(S(=O)(=O)OCC(F)(F)C(F)(F)C(F)(F)C(F)(F)C(F)(F)C(F)F)cc1`: the outcome in test [3], in test [4], in test [5], in [16], in test [6] and in test [7] was inactive. Also, the result in test [8], in test [9], in [10], in test [20], in [11] and in test [13] was inactive. For the same molecule, the outcome in test [14] was inactive. For the same molecule, in test [12], the AC50 was 9.81 µM (active).

With `OCCCC(F)(F)C(F)(F)C(F)(F)C(F)(F)C(F)(F)C(F)(F)C(F)(F)F`, the outcome in test [1], in test [2], in [3], in test [4], in [5] and in test [16] was inactive. Also, the molecule was classed as inactive in [6], in [7], in test [8], in test [9], in test [10] and in [11]. Further, the result in [13] and in test [14] was inactive. Besides, the AC50 in test [12] is 88.1 µM (active).

On to `O=S(=O)(O)c1ccc2ccccc2c1`, for which, in [19], the half-maximal activity concentration (AC50) is 24.5 µM (active).

On to `OC[C@@H](O)[C@@H](O)[C@H](O)[C@@H](O)CO`, for which the molecule was called inactive in test [17].

As for `FC(F)(F)C(F)(F)C(F)(F)CI`, the molecule was classed as inactive in [1], in test [2], in test [3], in test [4], in test [5] and in [16]. Moreover, the call in test [6], in [7], in [8], in [9], in [10] and in test [20] was inactive. Besides, the result in test [11], in test [12], in test [13] and in test [14] was inactive.

The term AC50 denotes the midpoint of the concentration-response curve, whichever way the signal moves.
